Assay outcomes (PubChem BioAssay)
PGC1a acetyl inh – modulators of PGC1a acetylation; U2OS PGC1a acetylation, AlphaScreen anti-acetyl-lysine; with virally co-expressed GCN5 acetyltransferase; inhibition, % at 15.6 µM; hit rate 0.17% among 350,000; AID 651687;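 active = every replicate shows inhibition of at least 40%; inconclusive = mean inhibition at least 40% but some replicate below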
LGR2 antag – inhibitors of bursicon-induced Drosophila LGR2 receptor cAMP signaling | HEK293 LGR2, CRE-luciferase, bursicon-stimulated, 4 h | AID 720647 | hit rate 0.35% among 380,000 | inhibition, % at 9.99 µM;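 active = drop in luminescence signal, shown as inhibition above about 50% in the replicate tests, limit read from the data, passing the limit was not always enough; inconclusive = probably only some replicates passing the limit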;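 also: agonist challenge used bursicon conditioned medium at about half maximal strength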
MITF TRPM1 inh – inhibitors of MITF-driven TRPM1 promoter in melanoma cells | SK-MEL-5 TRPM1 promoter luciferase, 24 h | hit rate 0.83% among 330,000 | inhibition, % at 12.5 µM | AID 488899;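 active = mean inhibition across replicates of 60% or more, whatever share of single replicates reaches that level; inconclusive = some that reach 60%, reason not given; inactive = mean inhibition across replicates below 60%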
EWS-Fli block – inhibitors of EWS/Fli oncoprotein transcriptional activity | A673 NR0B1-luciferase reporter, viability-normalised | inhibition, % at 12.6 µM | hit rate 0.67% among 350,000;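 active = mean inhibition of at least 50% after viability correction, with every replicate also passing that limit; inconclusive = mean reaches 50% but only one of two replicates passes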;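 also: firefly luciferase signal divided by Alamar Blue viability fluorescence both relative to DMSO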
LMP1 NFkB inh – Epstein-Barr LMP1 NF-kappaB reporter inhibition; AID 504558; inhibition, % at 12.5 µM; hit rate 0.69% among 350,000; LMP1-induced NF-kappaB luciferase reporter cells, luminescence; in the data active = inhibition above about 41%; inconclusive = no clear call, values can overlap the other calls
PAX8 reporter – lowers PAX8-driven luciferase in RMG-I cells; AID 652154; hit rate 1.2% among 360,000; RMG-I TPO-luciferase reporter, SteadyGlo, 24 h; inhibition, % at 12.6 µM;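 active = mean replicate inhibition at least 60% with every replicate also reaching 60%; inconclusive = only one of the two criteria is met; inactive = mean below 60% and not all replicates reaching 60%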;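 also: luciferase light reporting Pax8 driven TPO promoter activity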
Numbers stand for hits; ! = not active in a repeat. In the library only some 2.2% were active in any assay of this set; here they are far more common.

Results for COc1ccc(COc2cc(-c3cccc(OC)c3)nc3ccc(NC(=O)c4ccc(Cl)cc4)cc23)cc1 ?
PGC1a acetyl inh: inactive; LGR2 antag: inactive; MITF TRPM1 inh: inactive; EWS-Fli block: 57; LMP1 NFkB inh: inactive; PAX8 reporter: inactive

Results for C[C@@H]1CCCCO[C@H](CN(C)S(=O)(=O)c2ccc(F)cc2)[C@H](C)CN([C@H](C)CO)C(=O)c2cc(NC(=O)NC3CCCCC3)ccc2O1 ?
PGC1a acetyl inh: inactive; LGR2 antag: inactive; EWS-Fli block: inactive; PAX8 reporter: inactive

Results for C[C@H]1CN([C@@H](C)CO)C(=O)Cc2cc(NS(=O)(=O)c3cccs3)ccc2O[C@H]1CN(C)S(=O)(=O)c1ccc(F)cc1 ?
PGC1a acetyl inh: inactive; LGR2 antag: inactive; EWS-Fli block: inactive

Results for C[C@H](CO)N1C[C@H](C)[C@H](CN(C)S(=O)(=O)c2ccc(Cl)cc2)OCCCC[C@H](C)Oc2ccc(NS(=O)(=O)c3cccs3)cc2C1=O ?
PGC1a acetyl inh: inactive; LGR2 antag: inactive; EWS-Fli block: inactive; PAX8 reporter: 67

How did C[C@@H]1CCCCO[C@@H](CN(C)Cc2ccc(C(F)(F)F)cc2)[C@H](C)CN([C@H](C)CO)C(=O)c2cc(NS(=O)(=O)c3cccs3)ccc2O1 do in these assays?
PGC1a acetyl inh: inactive; LGR2 antag: inactive; EWS-Fli block: inactive; PAX8 reporter: 89.0

How did COc1cccc(S(=O)(=O)N2C[C@H](O)COC[C@H]3O[C@@H](CC(=O)N4CCOCC4)CC[C@@H]32)c1 do in these assays?
PGC1a acetyl inh: inactive; LGR2 antag: inactive; EWS-Fli block: inactive; PAX8 reporter: inactive

What do the screens show for `COc1ccc(NC(=O)N(C)C[C@H]2OCCCC[C@@H](C)Oc3ccc(NS(=O)(=O)c4ccccc4)cc3C(=O)N([C@H](C)CO)C[C@@H]2C)cc1`?
PGC1a acetyl inh: inactive; LGR2 antag: inactive; EWS-Fli block: inactive; PAX8 reporter: inactive

Results for O=C(C[C@@H]1C[C@H]2c3cc(NC(=O)Nc4ccccc4)ccc3O[C@H]2[C@H](CO)O1)NCc1cccc(F)c1 ?
PGC1a acetyl inh: inactive; LGR2 antag: inactive; EWS-Fli block: inactive; PAX8 reporter: inactive

Results for COc1ccc(S(=O)(=O)N(C)C[C@@H]2OCCCC[C@H](C)Oc3ccc(NS(=O)(=O)c4ccc(Cl)cc4)cc3C(=O)N([C@H](C)CO)C[C@@H]2C)cc1 ?
PGC1a acetyl inh: inactive; LGR2 antag: inactive; EWS-Fli block: inactive; PAX8 reporter: 78.8

What do the screens show for `Cc1ccc(-c2cc(N)n3nc(-c4ccc(C)cc4)cc3n2)cc1`?
PGC1a acetyl inh: inactive; MITF TRPM1 inh: inactive; LMP1 NFkB inh: 52

What do the screens show for `O=C1CN(C(=O)c2ccc(F)c(S(=O)(=O)N3CCOCC3)c2)c2ccccc2N1`?
PGC1a acetyl inh: inactive; LGR2 antag: inactive; MITF TRPM1 inh: inactive; EWS-Fli block: inactive; LMP1 NFkB inh: 46; PAX8 reporter: inactive

How did Cc1cc(/C=c2/sc3nc4ccccc4n3c2=O)c(C)n1-c1ccccn1 do in these assays?
PGC1a acetyl inh: inactive; MITF TRPM1 inh: 86; LMP1 NFkB inh: 56

How did CCOC(=O)C1=CN(Cc2cccc(-c3cccnc3)c2)S(=O)(=O)N(C)C1C (configuration not stated) do in these assays?
PGC1a acetyl inh: inactive; LGR2 antag: inactive; MITF TRPM1 inh: inactive; EWS-Fli block: inactive; LMP1 NFkB inh: inactive; PAX8 reporter: 101

How did COc1ccc(-n2c(-c3ccc(Br)cc3)c[n+]3c2CCCCC3)cc1 do in these assays?
PGC1a acetyl inh: inactive; LGR2 antag: inactive; MITF TRPM1 inh: inactive; EWS-Fli block: inactive; LMP1 NFkB inh: inactive; PAX8 reporter: 84.4

How did O=C(NCCCN1CCOCC1)[C@H]1N[C@H]2c3ccc(C4=CCCC4)c(=O)n3C[C@H]2[C@@H]1CO do in these assays?
PGC1a acetyl inh: inactive; LGR2 antag: inactive; EWS-Fli block: inactive; PAX8 reporter: inactive

Results for COC(=O)C[C@H]1CC[C@H]2[C@H](COc3ccc(NC(=O)Nc4cccc(F)c4)cc3C(=O)N2C)O1 ?
PGC1a acetyl inh: inactive; LGR2 antag: inactive; EWS-Fli block: inactive; PAX8 reporter: inactive

How did COc1ccc(C(=O)Nc2ccc(NC(=O)c3cccc(OC)c3)cn2)cc1 do in these assays?
PGC1a acetyl inh: inactive; LGR2 antag: inactive; MITF TRPM1 inh: inactive; EWS-Fli block: inactive; LMP1 NFkB inh: inactive; PAX8 reporter: inactive

What do the screens show for `COCC(=O)NC[C@@H]1[C@@H](c2ccc(-c3ccccc3)cc2)[C@@H](CO)N1C(C)=O`?
PGC1a acetyl inh: inactive; LGR2 antag: inactive; EWS-Fli block: inactive; PAX8 reporter: inactive

What do the screens show for `COc1ccc(C(=O)C[n+]2cc(-c3ccc(OC)cc3)n3c2CCCC3)cc1`?
PGC1a acetyl inh: inactive; LGR2 antag: inactive; MITF TRPM1 inh: inactive; EWS-Fli block: inactive; LMP1 NFkB inh: inactive; PAX8 reporter: 72!

What do the screens show for `COCCC(=O)N1CCCC(C(=O)c2ccc(C(F)(F)F)cc2)C1` (configuration not stated)?
PGC1a acetyl inh: inactive; LGR2 antag: inactive; MITF TRPM1 inh: inactive; EWS-Fli block: inactive; LMP1 NFkB inh: 49; PAX8 reporter: inactive

How did Cc1ccc(S(=O)(=O)Nc2ccc3c(c2)C(=O)N([C@@H](C)CO)C[C@H](C)[C@@H](CN(C)S(=O)(=O)c2ccccc2)OCCCC[C@H](C)O3)cc1 do in these assays?
PGC1a acetyl inh: inactive; LGR2 antag: inactive; EWS-Fli block: inactive; PAX8 reporter: inactive

Results for COc1cccc2sc(Nc3nc(-c4ccncc4)cs3)nc12 ?
PGC1a acetyl inh: inactive; LGR2 antag: inactive; MITF TRPM1 inh: inactive; EWS-Fli block: 63; LMP1 NFkB inh: inactive; PAX8 reporter: inactive

Results for O=C(CSc1ccc(-c2ccco2)nn1)NCc1ccccc1 ?
PGC1a acetyl inh: inactive; LGR2 antag: inactive; MITF TRPM1 inh: inactive; EWS-Fli block: inactive; LMP1 NFkB inh: inactive; PAX8 reporter: 63

What do the screens show for `C[C@@H](OC(=O)c1[nH]cnc1C(=O)N1CCc2ccccc2C1)c1ccccc1`?
PGC1a acetyl inh: inactive; MITF TRPM1 inh: inactive; EWS-Fli block: inactive; LMP1 NFkB inh: 84.9; PAX8 reporter: inactive

What do the screens show for `CSCC[C@H](NC(=O)c1ccc(Br)o1)c1nnc2ccccn12`?
PGC1a acetyl inh: 42.9; LGR2 antag: inactive; MITF TRPM1 inh: inactive; EWS-Fli block: inactive; LMP1 NFkB inh: inactive; PAX8 reporter: inactive

How did C[C@@H]1CN([C@H](C)CO)C(=O)c2cccc(NS(=O)(=O)c3ccc(Cl)cc3)c2O[C@H]1CN(C)Cc1ccc(C(=O)Nc2ccccc2N)cc1 do in these assays?
PGC1a acetyl inh: inactive; LGR2 antag: inactive; EWS-Fli block: inactive; PAX8 reporter: inactive

What do the screens show for `O=[N+]([O-])c1c(NCCO)cc(N2CCCCCC2)c2nonc12`?
PGC1a acetyl inh: inactive; LGR2 antag: inactive; MITF TRPM1 inh: inactive; EWS-Fli block: inactive; LMP1 NFkB inh: inactive; PAX8 reporter: inactive

Results for CC(=NNC(=S)Nc1cccc(C)c1)c1ccccn1 ?
LGR2 antag: inactive; MITF TRPM1 inh: 72; EWS-Fli block: inactive; LMP1 NFkB inh: 76; PAX8 reporter: 78
